Source: PubChem BioAssay (Tox21)
The source made the active and inactive calls. The call rests on the fitted dose curve; in most records, active means well fitted curve in the direction sought with a large enough effect in the repeat runs; inconclusive means weak or mixed curves; inactive means flat fitted curve, though single readings scatter.

assay: qHTS assay to test for compound auto fluorescence at 590 nm (red) in HepG2 cells (AID 720674); conditions: HepG2 autofluorescence, red 540/590 nm, 1 h; series mostly up to 46 µM
Text: U.S. Tox21 Program National Center for Advancing Translational Sciences [NCATS] NIH Chemical Genomics Center [NCGC] U.S. Environmental Protection Agency [EPA] National Institutes of Environmental Health Sciences [NIEHS] National Toxicology Program [NTP] U.S. Food and Drug Administration [FDA] Tox21 Assay Overview: Compound auto fluorescence often interferes with screening of the compound library against various biological targets and signaling pathways. Some of these compounds may have fluorophoric properties. Such properties may interfere with the assay outputs resulting in false positives and/or negatives. To decrease such complications and ensure the compound activities are relevant in terms of biological response, the Tox21 10K compound library was screened for auto fluorescence. From the fluorophores used as reporter signals in our screening assays, the auto fluorescence equivalencies of compounds against three fluorophores have been evaluated: Triamterene, Fluorescein and Rose Bengal sodium for blue, green and red fluorescence, respectively. The fluorescence intensities were measured using Excitation/Emission wavelengths at 405/460nm, 485/535nm and 540/590nm for blue, green and red labels, respectively. This assay includes the red fluorescence data.
Tox21 Assay Protocol Summary: 2,000 HepG2 cells in 5 uL of culture medium (MEM containing 10% FBS) per well were dispensed into black wall/clear bottom 1536-well plates using a Multidrop Combi Dispenser (ThermoFisher Scientific, Waltham, MA). The assay plates were incubated overnight at 37 C to allow cell attachment to the well bottom, followed by the transfer of 23 nL compound or DMSO vehicle by a pintool work station (Kalypsys , San Diego, CA). After the assay plates were incubated for 1 hr at 37 C and 5% CO2, fluorescence intensities in the assay plates were measured by an Envision (PerkinElmer, Shelton, CT) plate reader using three labels for measuring blue, green and red fluorescence at […] 460, 535 and 590 nm respectively.

Structure (SMILES)	outcome
CN[C@@]1(c2ccccc2Cl)CCCCC1=O	inactive
NCC(O)c1cccc(O)c1 (stereo not given)	inactive
Cc1nnc2n1-c1sc(Br)cc1C(c1ccccc1Cl)=NC2	inactive
Cc1nnc2n1-c1sc(CCc3ccc(CC(C)C)cc3)cc1C(c1ccccc1Cl)=NC2C (stereo not given)	inactive
c1ccccc1	inactive
COc1ccc2c(c1)C13CCCC[C@@H]1C(C2)N(C)CC3 (stereo not given in full)	inactive
O=C(O)/C=C/C(=O)O	inactive
CC(=O)[C@@]1(O)CC[C@H]2[C@@H]3CCC4=CC(=O)CC[C@]4(C)C3(F)[C@@H](O)C[C@@]21C (stereo not given in full)	inactive
CCC1(c2ccccc2)C(=O)NC(=O)N(C)C1=O (stereo not given)	inactive
CC(N)Cc1ccc2c(c1)OCO2 (stereo not given)	inactive
O=P1(N(CCCl)CCCl)NC(OO)CCO1 (stereo not given)	inactive
CCC(C)(S(=O)(=O)CC)S(=O)(=O)CC	inactive
O=C1Nc2ccc(Cl)cc2C(c2ccccc2Cl)=NC1O (stereo not given)	inactive
C[C@@H]1[C@H]2Cc3ccc(O)cc3[C@]1(C)CCN2C	inactive
CC(C)C[C@H]1C(=O)N2CCC[C@H]2[C@]2(O)O[C@](NC(=O)[C@@H]3C[C@@H]4c5cccc6[nH]cc(c56)C[C@H]4N(C)C3)(C(C)C)C(=O)N12	inactive
CCCCc1ccc(C(=O)O)nc1	inactive
COc1cc(OC)c(OC)cc1C=O	inactive
C[C@]12CC[C@H]3[C@@H](CCC4=CC(=O)CC[C@@]43C)[C@@H]1CC[C@H]2O	inactive
O=c1ccc2cc(O[C@@H]3O[C@H](CO)[C@@H](O)[C@H](O)[C@H]3O)c(O)cc2o1	inactive
CC(=O)Oc1ccc2c3c1O[C@H]1[C@@H](OC(C)=O)C=C[C@H]4[C@@H](C2)N(C)CC[C@@]341	inactive

Structure (SMILES)	outcome
CCCC(=O)OC(C(Cl)(Cl)Cl)P(=O)(OC)OC (stereo not given)	inactive
CNC(C)CC1CCCCC1 (stereo not given)	inactive
CN1c2ccccc2C(NCCCCCCC(=O)O)c2ccc(Cl)cc2S1(=O)=O (stereo not given)	inactive
C[C@]12CCC(=O)C[C@@H]1CC[C@@H]1[C@@H]2CC[C@@]2(C)[C@H]1CC[C@]2(C)O	inactive
CNc1ccc(C(=O)CC(O)CCC(C)C2OC(=O)CC(O)CC(=O)CC(O)CC(O)CC(O)CC(O)CC3(O)CC(O)C(C(=O)OC)C(CC(O[C@@H]4O[C@H](C)[C@@H](O)[C@H](N)[C@@H]4O)/C=C/C=C/C=C/C=C/C=C/C=C/C=C/C2C)O3)cc1 (stereo not given in full)	inactive
Cc1nnc2n1-c1ccc(Cl)cc1C(c1ccccc1Cl)=NC2	inactive
Cc1ccc2ccccc2c1C	inactive
CC(=O)OC1CN2CCC1CC2 (stereo not given)	inactive
COc1cc(C[C@H](C)N)c(OC)cc1C	inactive
O[C@H]1[C@H]2[C@H](O)CCCN2C[C@H]1O	inactive
C#CC(C)(O)CC (stereo not given)	inactive
Cc1cc(C)cc(C(=O)OC2C[C@H]3CC[C@@H](C2)N3C)c1 (stereo not given in full)	inactive
C[C@@H](CO)NC(=O)[C@@H]1C=C2c3cccc4[nH]cc(c34)C[C@H]2N(C)C1	inactive
CN=C1CN(O)C(c2ccccc2)=c2cc(Cl)ccc2=N1	inactive
CCCCCc1cc(O)c2c(c1)OC(C)(C)c1ccc(C)cc1-2	inactive
COc1ccc(OC)c(C[C@H](C)N)c1	inactive
C[C@H]1[C@H]2Cc3ccc(O)cc3[C@]1(C)CCN2CCc1ccccc1	inactive
N#CC(C#N)=Cc1cc(O)c(O)c(O)c1	inactive
O=C(NC(=O)c1c(F)cccc1F)Nc1ccc(Cl)c(Oc2ncc(C(F)(F)F)cc2Cl)c1	inactive
CCOC(=O)C1(c2ccccc2)CCCN(C)CC1 (stereo not given)	inactive
